In PubChem BioAssay AID1498 (National Center for Advancing Translational Sciences (NCATS), 2009):
Inconclusive results are not listed. Calls of active or inactive are those of the source. Calls follow the shape of the full dose curve.

experiment: Confirmation Concentration-Response Assay for Modulators of Lamin A Splicing; conditions: HeLa lamin A splicing GFP/RFP minigene, Acumen, 48 h; RFP activity: RFP channel at top concentration, at 46.1 µM; ratio activity: GFP/RFP ratio at top concentration, at 46.1 µM; series mostly up to 46.1 µM
Text: NCGC Assay Overview: Hutchinson-Gilford Progeria Syndrome (HGPS) is a pediatric premature aging disease caused by a spontaneous mutation in the lamin A/C (LMNA) gene. The mutation activates a cryptic splice site in the LMNA pre-mRNA which results in production of a pre-lamin A protein that cannot be processed properly. The mutant protein accumulates in the nucleus and negatively affects numerous cellular functions. Correction of the splicing defect in HGPS patient cells using a targeted oligonucleotide (exo11) leads to reversal of the cellular disease phenotypes. To identify small molecule modulators of aberrant LMNA splicing, a homogenous assay was constructed in HeLa cells that used a GFP containing minigene to report on correction of aberrant splicing in lamin A and a RFP (DsRed2) to report on cell viability, uniformity and nonspecific effects on the assay signal. This assay was adapted to laser-scanning microplate cytometry (Acumen, TTP Labtech) where miniaturization of the assay to a 1,536-well plate format was possible. Select compounds active in the primary screen (AID 1487) were chosen for confirmation based on potency, efficacy, SAR and activity in other assays in PubChem and at NCGC. References: Bowen, W. P.; Wylie, P. G. Application of Laser-Scanning Fluorescence Microplate Cytometry in High Content Screening. Assay Drug Dev Technol 2006;4:209-221. Scaffidi P, Misteli T. Reversal of the cellular phenotype in the premature aging disease Hutchinson-Gilford progeria syndrome. Nat. Med. 2005;11:440-445.
NCGC Assay Protocol Summary: Reagents/Controls: Stable clones expressing DsRed2 and lamin A-EGFP were generated by Cell and Molecular Technologies in S3 HeLa cells. HeLa cells were prepared for the assay when they were 70-90% confluent. The cells were counted and resuspended in Opti-MEM I (no phenol red; Gibco), 2% FBS, 1% penicillin/ streptomycin (Gibco) at concentration of 120 cells/uL concentration. The suspension was passed through a Falcon basket filter with pore size 40um (Beckton Dickson). Control titrations: column […] 1536-well plate contained a sixteen point titration (1:2 dilutions) in duplicate of ancitabine (Sigma: A8598) beginning at 40 uM final concentration. Column 2 contained a sixteen point titration (1:2 dilutions) of cycloheximide beginning at 1.4 mM final concentration. Column 3 contained ancitabine at 40 uM and column 4 contained was the vehicle control (0.5% DMSO final concentration). Assay Steps: 5 uL of HeLa cells were plated in Aurora LoBase black clear bottom (cyclic-olefin polymer) 1536-well plates at a final density of 600 cells/well. Controls and library compounds were added with a 1536-well pin array using the Kalypsys pin-tool. The plates were then incubated for 48 hrs in a cell-culture incubator (37 °C; 5% CO2, 98% humidity). Following incubation the plates were read on the Acumen Explorer using the 488 nm laser. Data was collected on objects between 10 and 100 um in size. Cell objects were defined by a 15 um width x 10 um depth filter. The ratio of the total object intensity in PMT1 (500-530 nm emission; GFP) over PMT3 (575-640 nm emission; RFP) was calculated for analysis. Keywords: NIH Roadmap, MLSCN, MLI, MLSMR, qHTS, NCGC, lamin A, Progeria, RNA splicing.

| Compound | ratio activity | RFP activity | outcome |
| --- | --- | --- | --- |
| Cc1noc(C)c1-c1ccc2ncnc(NCc3ccc(C(C)(C)C)cc3)c2c1 | -12.9% | -7.69% | inactive |
| CC(C)(C)n1nnnc1C(c1ccc2ncccc2c1)N1CCSCC1 (stereo not given) | -14.8% | -8.12% | inactive |
| Cc1ccc(S(=O)(=O)N(CC(=O)Nc2ccccc2C(=O)O)c2cccc(Cl)c2C)cc1 | -14.3% | 26.8% | inactive |
| Cc1noc(C)c1-c1ccc2ncnc(NCc3cccc(-c4ccccc4)c3)c2c1 | -27.8% | 22.9% | inactive |
| Cc1cc(/C=N/n2cnnc2)c(C)n1-c1cccc(C(=O)O)c1 | -3.02% | -18.9% | inactive |
